Inconclusive results are not listed. The source made the active and inactive calls. Unless noted, calls come from the whole dose curve; as a rule, active = well fitted curve in the direction sought with a large enough effect in the repeat runs; inconclusive = weak or mixed curves; inactive = no such curve, though single readings can be large; an effect the other way counts as inactive or inconclusive.
Assays:
[1] = qHTS assay to identify small molecule agonists of the estrogen related receptor (ERR) signaling pathway from Tox21 library (AID 1224849; calls by dose curve; note: nearly all actives have a fitted effect of over 15% in size)
Method in brief: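 Tox21 compounds tested for ERR agonism in an NTP reporter cell line: 18 h treatment at 37 C, then ONE-Glo luminescence.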

[2] = qHTS RealTime-Glo MT Cell Viability Assay in HepG2 cells - 24 hour (AID 1224867); note: nearly all actives have a fitted effect of over 50% in size
Method in brief: (§1)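 HepG2 suspension premixed with RealTime-Glo reagents is plated at 600 cells per well and left 5 h at 37 C/5% CO2. Compounds in DMSO then go in, and bioluminescence reflecting viable cell number is recorded over 40 h.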

[3] = qHTS RealTime-Glo MT Cell Viability Assay in HEK293 cells - 32 hour (AID 1224868); note: top concentration of the series differs between compounds; nearly all actives have a fitted effect of over 50% in size
Method in brief: (§2)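 Reads taken at 0, 8, 16, 24, 32 and 40 h from the same wells. HEK293 cells (600/well) carried RealTime-Glo reagents from seeding, with compound added after a 5 h settle at 37 C.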

[4] = A CellTox Green Cytotoxicity Assay to monitor cytotoxicity in HEK293 cells - 0 hour (AID 1224869); note: nearly all actives have a fitted effect of over 50% in size
Method in brief: (§3)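 Tox21 screen in HEK293: membrane-impermeant cyanine dye fluoresces on binding dead-cell DNA; compound pinned 5 h post-seeding, plates held at 37 C, signal read repeatedly through 40 h.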

[5] = A CellTox Green Cytotoxicity Assay to monitor cytotoxicity in HEK293 cells - 40 hour (AID 1224871); note: nearly all actives have a fitted effect of over 45% in size
Method in brief: as §3

[6] = qHTS RealTime-Glo MT Cell Viability Assay in HEK293 cells - 16 hour (AID 1224872); note: top concentration of the series differs between compounds; nearly all actives have a fitted effect of over 50% in size
Method in brief: as §2

[7] = qHTS RealTime-Glo MT Cell Viability Assay in HepG2 cells - 8 hour (AID 1224873); note: nearly all actives have a fitted effect of over 55% in size
Method in brief: (§4)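 Real-time viability: cells seeded at 600 per well together with NanoLuc and cell-permeant prosubstrate, compounds added after 5 h incubation. Luminescence tracked at 0, 8, 16, 24, 32 and 40 h of exposure.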

[8] = qHTS RealTime-Glo MT Cell Viability Assay in HEK293 cells - 40 hour (AID 1224874); conditions: RealTime-Glo luminescence; max response: active compounds read low; note: nearly all actives have a fitted effect of over 50% in size
Method in brief: (§5)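 HEK293 + NanoLuc + prosubstrate, 600 cells/well; 5 h, 37 C/5% CO2; compound 23 nL in DMSO by pintool; 37 C; luminescence read at 0, 8, 16, 24, 32 and 40 h time points.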

[9] = A CellTox Green Cytotoxicity Assay to monitor cytotoxicity in HEK293 cells - 24 hour (AID 1224875); note: series mostly up to about 77 µM; nearly all actives have a fitted effect of over 45% in size
Method in brief: as §3

[10] = A CellTox Green Cytotoxicity Assay to monitor cytotoxicity in HepG2 cells - 16 hour (AID 1224876); note: nearly all actives have a fitted effect of over 45% in size
Method in brief: (§6)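 Measurements at 0, 8, 16, 24, 32 and 40 h of treatment captured CellTox Green fluorescence in HepG2 cells that had been co-plated with reagent and preincubated 5 h at 37 C/5% CO2.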

[11] = qHTS RealTime-Glo MT Cell Viability Assay in HepG2 cells - 32 hour (AID 1224877); note: nearly all actives have a fitted effect of over 55% in size
Method in brief: as §1

[12] = A CellTox Green Cytotoxicity Assay to monitor cytotoxicity in HepG2 cells - 24 hour (AID 1224878); note: nearly all actives have a fitted effect of over 45% in size
Method in brief: as §6

[13] = A CellTox Green Cytotoxicity Assay to monitor cytotoxicity in HepG2 cells - 40 hour (AID 1224879); note: nearly all actives have a fitted effect of over 40% in size
Method in brief: as §6

[14] = qHTS RealTime-Glo MT Cell Viability Assay in HEK293 cells - 0 hour (AID 1224880)
Method in brief: as §5

[15] = A CellTox Green Cytotoxicity Assay to monitor cytotoxicity in HEK293 cells - 32 hour (AID 1224881); note: nearly all actives have a fitted effect of over 40% in size
Method in brief: as §3

[16] = A CellTox Green Cytotoxicity Assay to monitor cytotoxicity in HepG2 cells - 0 hour (AID 1224882); note: nearly all actives have a fitted effect of over 35% in size
Method in brief: as §6

[17] = A CellTox Green Cytotoxicity Assay to monitor cytotoxicity in HepG2 cells - 32 hour (AID 1224883); note: nearly all actives have a fitted effect of over 50% in size
Method in brief: as §6

[18] = qHTS RealTime-Glo MT Cell Viability Assay in HepG2 cells - 16 hour (AID 1224885); note: nearly all actives have a fitted effect of over 50% in size
Method in brief: as §1

[19] = qHTS RealTime-Glo MT Cell Viability Assay in HepG2 cells - 40 hour (AID 1224870); note: nearly all actives have a fitted effect of over 50% in size
Method in brief: as §4

[20] = A CellTox Green Cytotoxicity Assay to monitor cytotoxicity in HEK293 cells - 8 hour (AID 1224884); note: nearly all actives have a fitted effect of over 35% in size
Method in brief: as §3
% is set by controls: 0 for no effect and ±100 for the full control effect.

CC(C)(c1ccc(Oc2ccc3c(c2)C(=O)OC3=O)cc1)c1ccc(Oc2ccc3c(c2)C(=O)OC3=O)cc1
inactive: outcome [1] | outcome [2] | Potency [3] | Potency [4] | Potency [5] | Potency [6] | outcome [7] | max response [8] 19.4% | Potency [9] | Potency [10] | outcome [11] | Potency [12] | Potency [13] | outcome [14] | Potency [15] | Potency [16] | Potency [17] | outcome [18]

CCN(CCO)c1cccc(C)c1
inactive: outcome [1] | outcome [2] | Potency [4] | outcome [19] | Potency [5] | Potency [6] | outcome [7] | max response [8] 6.86% | Potency [9] | Potency [10] | outcome [11] | Potency [12] | Potency [13] | outcome [14] | Potency [15] | Potency [17] | Potency [20] | outcome [18]

CCCCOC(=O)C(=O)OCCCC
inactive: outcome [1] | outcome [2] | Potency [3] | outcome [19] | Potency [5] | Potency [6] | outcome [7] | max response [8] 0.934% | Potency [9] | Potency [10] | outcome [11] | Potency [12] | Potency [13] | outcome [14] | Potency [15] | Potency [16] | Potency [17] | Potency [20] | outcome [18]

O=c1[nH]c(=O)c2ccccc2o1
inactive: outcome [1] | outcome [2] | outcome [19] | Potency [5] | Potency [6] | outcome [7] | max response [8] 1.98% | Potency [9] | Potency [10] | outcome [11] | Potency [12] | Potency [13] | outcome [14] | Potency [15] | Potency [16] | Potency [17] | Potency [20] | outcome [18]

O=C(Oc1ccccc1C(=O)O)c1ccccc1O
inactive: outcome [1] | outcome [2] | Potency [3] | Potency [4] | Potency [5] | Potency [6] | outcome [7] | max response [8] 4.65% | Potency [9] | Potency [10] | outcome [11] | Potency [12] | Potency [13] | outcome [14] | Potency [15] | Potency [16] | Potency [17] | Potency [20] | outcome [18]

CCS(=O)(=O)CCn1c([N+](=O)[O-])cnc1C
inactive: outcome [1] | outcome [2] | Potency [3] | Potency [4] | Potency [5] | Potency [6] | outcome [7] | max response [8] -0.732% | Potency [10] | outcome [11] | Potency [12] | Potency [13] | outcome [14] | Potency [15] | Potency [16] | Potency [17] | Potency [20] | outcome [18]

CC(C)CCC(=O)CCC(C)C
inactive: outcome [1] | outcome [2] | Potency [3] | outcome [19] | Potency [5] | Potency [6] | outcome [7] | max response [8] 1.42% | Potency [9] | Potency [10] | outcome [11] | Potency [12] | Potency [13] | outcome [14] | Potency [15] | Potency [16] | Potency [17] | Potency [20] | outcome [18]

Nc1ccc(/C=C/c2ccc(N)cc2S(=O)(=O)O)c(S(=O)(=O)O)c1
inactive: activity change, positive = activation [1] 2.43% [at 0.349 µM] | activity change, negative = cytotoxicity [2] 2.78% [at 0.29 µM] | cytotoxicity [4] 5.28% [at 0.29 µM] | activity change, negative = cytotoxic [19] 0.506% [at 0.29 µM] | cytotoxicity increase [5] -0.161% [at 0.29 µM] | activity change, negative = cytotoxicity [6] 2.56% [at 0.29 µM] | viability change, negative = cytotoxic [7] 5.84% [at 0.29 µM] | max response [8] 2.9% | cytotoxicity increase [10] -10.5% [at 0.29 µM] | activity change, negative = cytotoxic [11] -0.0646% [at 0.29 µM] | cytotoxicity [12] -13.6% [at 0.29 µM] | cytotoxicity increase [13] -16.8% [at 0.29 µM] | activity change, negative = cytotoxicity [14] 3.48% [at 0.29 µM] | cytotoxicity increase [15] -0.592% [at 0.29 µM] | cytotoxicity [16] 1.07% [at 0.29 µM] | cytotoxicity increase [17] -15.7% [at 0.29 µM] | cytotoxicity increase [20] 0.921% [at 0.29 µM] | activity change, negative = cytotoxic [18] 4.55% [at 0.29 µM]

CCCCCCCCCCCCCCCCI
inactive: activity change, positive = activation [1] 2.23% [at 19 µM] | activity change, negative = cytotoxicity [2] -1.23% [at 15.8 µM] | activity change, negative = cytotoxic [3] -10.5% [at 15.8 µM] | activity change, negative = cytotoxic [19] 17.3% [at 15.8 µM] | cytotoxicity increase [5] -8.08% [at 15.8 µM] | activity change, negative = cytotoxicity [6] -6.59% [at 15.8 µM] | viability change, negative = cytotoxic [7] -19.7% [at 15.8 µM] | max response [8] -10.6% | activity change [9] -5.96% [at 15.8 µM, active compounds read high] | cytotoxicity increase [10] -9.76% [at 15.8 µM] | activity change, negative = cytotoxic [11] 7.46% [at 15.8 µM] | cytotoxicity [12] -11% [at 15.8 µM] | cytotoxicity increase [13] -12.9% [at 15.8 µM] | activity change, negative = cytotoxicity [14] -2.88% [at 15.8 µM] | cytotoxicity increase [15] -8.24% [at 15.8 µM] | cytotoxicity [16] -4.1% [at 15.8 µM] | cytotoxicity increase [17] -12.6% [at 15.8 µM] | cytotoxicity increase [20] -6.52% [at 15.8 µM] | activity change, negative = cytotoxic [18] -8.4% [at 15.8 µM]

CCCCC(C)C(=O)O (stereo unspecified)
inactive: outcome [1] | outcome [2] | Potency [3] | Potency [4] | Potency [5] | Potency [6] | max response [8] -5.74% | Potency [9] | outcome [14] | Potency [15] | Potency [20] | outcome [18]

CC(Cl)COP(=O)(OCC(C)Cl)OCC(C)Cl (stereo unspecified)
inactive: outcome [1] | outcome [2] | Potency [4] | outcome [19] | Potency [5] | Potency [6] | outcome [7] | max response [8] -0.188% | Potency [9] | Potency [10] | outcome [11] | Potency [12] | Potency [13] | outcome [14] | Potency [15] | Potency [16] | Potency [17] | outcome [18]

CN(C1CCCCC1)S(=O)(=O)c1ccccc1N
inactive: outcome [1] | outcome [2] | Potency [4] | outcome [19] | Potency [5] | outcome [7] | Potency [9] | Potency [10] | outcome [11] | Potency [12] | Potency [13] | outcome [14] | Potency [15] | Potency [16] | Potency [17] | outcome [18]

Cc1c(C(C)C)c(=O)n(-c2ccccc2)n1C
inactive: outcome [1] | outcome [2] | Potency [3] | Potency [4] | Potency [5] | Potency [6] | outcome [7] | max response [8] 3.94% | Potency [9] | Potency [10] | outcome [11] | Potency [12] | Potency [13] | outcome [14] | Potency [15] | Potency [16] | Potency [17] | Potency [20] | outcome [18]
